Reference: PubChem BioAssay (NCI)
Where “and” joins values, the source holds several entries; their conditions need not be identical. Identical values can stand only once. The panel holds about 83,000 compounds, 20% with a hit somewhere; the sample as a whole holds those more often.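 Assay: single dose, 48 h. Readout: percent growth (0 = no net growth; negative = cell death). Active: <10.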 Unmarked numbers belong to inactive results. Calls of active or inactive are those of the source.

What follows are compounds tested on A498 renal (assay: NCI-60 one-dose screen, 48 h (100 = growth as untreated, 0 = no growth, -100 = all killed)). Details: 10 µM.
Experimental: Growth inhibition of the A498 human tumor cell line is measured as a screen for anti-cancer activity. Cells are grown in 96 well plates and exposed to the test compound for 48 hours. Compounds are tested at a single concentration, which is 10^-5 M for most compounds. The reported endpoint is percent growth (GI% or GIPRCNT), where numbers from 0 - 100% represent growth inhibition, and numbers from -100% - 0 represent cell death. For example, a value of 40 represents 60% growth inhibition. A value of 0 means no net growth occurred over the course of the experiment. A value of -40 indicates 40% of cells at the beginning of the experiment died by the end of the experiment. A value of -100 means all cells are dead at the end of the experiment.
NCI-60 Human Tumor Cell Lines Screen was performed using the standard one-dose NCI protocol, which is described in more detail at https://dtp.cancer.gov/discovery_development/nci-60/default.htm.
Compounds with GIPRCNT values below 10 were considered active. Activity score was based on GIPRCNT using the following formula: […]
Score is 0 for GIPRCNT values of 100 or above, 50 for GIPRCNT values of 0, and 100 for GIPRCNT values of -100.

**Q.** For `O=[N+]([O-])c1ccc(N(CCO)CCO)c2c1no[n+]2[O-]`, which growth is on record?
**A.** Its growth is -15.6% (active).

**Q.** `C[CH2][Hg][S]c1ccccc1C(=O)O` was tested. Which growth did it give?
**A.** The growth was 18.1%.

**Q.** For `CCOP(=O)(OCC)C(O)c1ccccc1Cl` (stereo not given), which growth is on record?
**A.** Its growth is 103%.

**Q.** How did the growth turn out when `O=C(CCl)Nc1ccc(Cl)cc1` was run?
**A.** The growth was 113%.

**Q.** How did the growth turn out when `O=C1C(=O)c2ccccc2-c2ccccc21` was run?
**A.** Its growth is 88.9%.

**Q.** With `O=[N+]([O-])/C=C/c1ccc(Cl)cc1[N+](=O)[O-]` as the compound, how does the growth read?
**A.** Its growth is 106%.

**Q.** How did the growth turn out when `O=[N+]([O-])/C=C/c1ccc([N+](=O)[O-])cc1` was run?
**A.** The growth was 19.7% and 126%.

**Q.** Which growth does the source give for `C/C(=C\c1ccc(Cl)c(Cl)c1)[N+](=O)[O-]` here?
**A.** The growth was 103% and 79.2%.

**Q.** `CC(C)C1(NC(=O)C2CC3c4cccc5[nH]cc(c45)CC3N(C)C2)OC2(O)C3CCCN3C(=O)C(Cc3ccccc3)N2C1=O` (stereo not given) was tested. Which growth did it give?
**A.** Its growth is 97.5%.

**Q.** With `COc1cc(/C=C(/C)[N+](=O)[O-])ccc1O` as the compound, how does the growth read?
**A.** The growth was 87.9% and 100%.

**Q.** How did the growth turn out when `COc1ccc(/C=C(\C)[N+](=O)[O-])cc1OC` was run?
**A.** Its growth is 111%.

**Q.** How did the growth turn out when `CC(=O)[O][Hg][c]1c(C)c(C)cc(C)c1C` was run?
**A.** Its growth is 101%.

**Q.** For `Cc1ccc(NC(=O)CBr)cc1`, which growth is on record?
**A.** Its growth is 99.3%.

**Q.** How did the growth turn out when `COC12c3c(C)cc(O)c4c(=O)occ(c34)C(=O)C1C13COC(=O)c4c(O)cc(C)c(c41)C(=O)C2C3OC(C)=O` (stereo not given) was run?
**A.** The growth was 114%.

**Q.** For `CN(CCCl)c1ccc(/C=C/C2=[N+](C)c3ccccc3C2(C)C)cc1`, which growth is on record?
**A.** Its growth is 66.3%.

**Q.** For `COc1ccccc1[As]=[As]c1ccccc1OC` (stereo not given), which growth is on record?
**A.** The growth was -96.3% (active).

**Q.** How did the growth turn out when `NC(Cc1ccccc1)c1ccccc1` (stereo not given) was run?
**A.** The growth was 99.9%.

**Q.** `O=C1CCC(=O)N1SC(Cl)(Cl)Cl` was tested. Which growth did it give?
**A.** Its growth is 127%.

**Q.** Which growth does the source give for `COc1cc([C@@H]2c3cc4c(c(O)c3C[C@H]3COC(=O)[C@@H]32)OCO4)cc(OC)c1OC` here?
**A.** The growth was -29.1% (active).

**Q.** For `COc1ccc2c(ccc3oc([N+](=O)[O-])cc32)c1`, which growth is on record?
**A.** The growth was -76.1% (active).

**Q.** How did the growth turn out when `CC(C)c1cc([N+](=O)[O-])cc([N+](=O)[O-])c1O` was run?
**A.** The growth was 108%.

**Q.** `COc1cc([N+](=O)[O-])c2ncccc2c1[N+](=O)[O-]` was tested. Which growth did it give?
**A.** The growth was 122%.

**Q.** For `O=C1C=Cc2ccccc2C1=O`, which growth is on record?
**A.** The growth was 91.3%.

**Q.** For `O=[N+]([O-])c1cc[n+]([O-])c2ccccc12`, which growth is on record?
**A.** The growth was -34.7% (active).

**Q.** Which growth does the source give for `COC12C(COC(N)=O)C3=C(C(=O)C(C)=C(N)C3=O)N1CC1C2N1C` (stereo not given) here?
**A.** The growth was 46.9%.

**Q.** How did the growth turn out when `CN(C)CC1(N)C(=O)NC(=O)NC1=O` was run?
**A.** Its growth is 54.9%.

**Q.** Which growth does the source give for `[Cl][Sn]([c]1ccccc1)([c]1ccccc1)[c]1ccccc1` here?
**A.** Its growth is -91% (active).

**Q.** For `COc1cc(/C=C/[N+](=O)[O-])cc(OC)c1OC`, which growth is on record?
**A.** Its growth is 47.1%.

**Q.** Which growth does the source give for `COc1ccccc1/C=C/[N+](=O)[O-]` here?
**A.** The growth was 109%.

**Q.** For `Oc1c(Cl)cc(Cl)c2ccccc12.[Cu+2]`, which growth is on record?
**A.** The growth was 106%.

**Q.** Which growth does the source give for `C=NCC#N` here?
**A.** The growth was 110%.

**Q.** `NNc1ccccc1` was tested. Which growth did it give?
**A.** Its growth is 97.5%.

**Q.** Which growth does the source give for `O=C(O)c1cc(Cc2ccc(O)c(C(=O)O)c2)ccc1O` (tested in a mixture with another compound) here?
**A.** Its growth is 84.7%.

**Q.** How did the growth turn out when `O=[N+]([O-])c1ccc(Br)c([N+](=O)[O-])c1` was run?
**A.** Its growth is 98.3%.

**Q.** `COc1cc2c(cc1OC)C13CCN4CC5=CCOC6CC(=O)N2C1C6C5CC43` (stereo not given) was tested. Which growth did it give?
**A.** The growth was 108% and 87.2%.

**Q.** `C[C@]12CC[C@H]3[C@@H](CCC4=CC(=O)CC[C@@H]43)[C@@H]1CC[C@@H]2OC(=O)N(CCCl)N=O` was tested. Which growth did it give?
**A.** Its growth is 58%.

**Q.** With `C/C1=C\[C@H](C)C[C@H](C)OC(=O)C[C@H](c2ccc(O)cc2)NC(=O)[C@@H](Cc2c(Br)[nH]c3ccccc23)N(C)C(=O)[C@H](C)NC(=O)[C@@H](C)C1` as the compound, how does the growth read?
**A.** Its growth is -78.8% (active).

**Q.** Which growth does the source give for `COC(=O)C1C(O)C(C)C(O)C(C)/C=C\C=C(C)C(=O)Nc2c(C)c(OC(C)=O)c3c(c2O)C(=O)C(C)=C2OCOC(=C23)C(C)=CC(C)(O)C(O)C(C)C1O` (stereo not given) here?
**A.** The growth was 102%.

**Q.** Which growth does the source give for `O=[P+](O)c1ccccc1` here?
**A.** The growth was 104%.

**Q.** For `Oc1c(I)cc(I)cc1I`, which growth is on record?
**A.** The growth was 97.9%.
